Rows were chosen to be rich in hits. Some 1.5% of all compounds tested hit in one or more screens of this group.
S1P2 ag = agonists of human S1P2 receptor; O95136; S1P2-expressing cell line, agonist reporter read-out; activation, % at 4.5 µM; 0.46% of 97,000 active; in the data active = activation above about 16%;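 also: 0% = vehicle low control and 100% = maximal reference agonist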
Target sequence (O95136 whole entry, looked up): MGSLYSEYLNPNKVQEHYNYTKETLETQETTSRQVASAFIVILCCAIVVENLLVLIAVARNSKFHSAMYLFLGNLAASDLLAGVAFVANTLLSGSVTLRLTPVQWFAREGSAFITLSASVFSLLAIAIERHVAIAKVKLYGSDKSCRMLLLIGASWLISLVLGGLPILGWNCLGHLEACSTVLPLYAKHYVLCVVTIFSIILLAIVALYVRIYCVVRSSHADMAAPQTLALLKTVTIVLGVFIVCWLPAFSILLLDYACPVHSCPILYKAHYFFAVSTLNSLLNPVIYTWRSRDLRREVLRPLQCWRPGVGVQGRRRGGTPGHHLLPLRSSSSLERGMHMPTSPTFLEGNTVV
Mac1 fbg inh = inhibitors of human CD11b/CD18 binding to fibrinogen. P05107+P11215. K562 CD11b/CD18 adhesion to fibrinogen, ATPlite luminescence; Mn2+ added to activate the integrin. inhibition, % at 10 µM. 0.54% of 93,000 active. AID 1497;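 active = primary inhibition of 50% or more at 10 µM, then 40% or more on retest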
GALR2 ag = agonists of human galanin receptor 2 (GALR2). O43603. GALR2-expressing cells, agonist activation read-out. activation, % (concentration not given with the values). 0.48% of 140,000 active; in the data active = activation above about 5%, passing the limit was not always enough;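 also: 0% = vehicle buffer wells and 100% = reference agonist at full effect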
Target sequence (O43603 whole entry, looked up): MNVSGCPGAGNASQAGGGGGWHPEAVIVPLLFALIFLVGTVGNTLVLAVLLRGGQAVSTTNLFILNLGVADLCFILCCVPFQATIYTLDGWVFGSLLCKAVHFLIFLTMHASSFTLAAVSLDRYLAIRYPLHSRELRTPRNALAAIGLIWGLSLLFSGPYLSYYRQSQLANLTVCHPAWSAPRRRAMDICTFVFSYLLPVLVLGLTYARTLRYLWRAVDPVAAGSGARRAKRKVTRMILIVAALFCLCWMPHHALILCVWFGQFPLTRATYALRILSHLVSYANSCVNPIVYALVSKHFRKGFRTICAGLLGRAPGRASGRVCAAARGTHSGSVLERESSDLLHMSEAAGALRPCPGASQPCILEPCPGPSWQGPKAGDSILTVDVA
GALR2 blocker = blocks the human galanin receptor 2 | O43603 | GALR2-expressing cells, antagonist mode | inhibition, % at 4 µM | 0.39% of 140,000 active | AID 828;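 also: cells stimulated with galanin 1-16 at roughly its EC80; 0% = agonist challenge control and 100% = basal control without agonist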
Mac1 fbg enh = CD11b/CD18-fibrinogen binding enhancement; P05107+P11215; K562 CD11b/CD18 adhesion to fibrinogen, ATPlite luminescence; activation, % at 10 µM; 0.07% of 93,000 active; AID 1499;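 active = 10 µM primary screen giving 50% or more activity, confirmed by 40% or more on retest at that dose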
S1P2 antag = S1P2 (human) receptor antagonism; cell-based S1P2 antagonist assay, inhibition at 5 uM; inhibition, % at 5 µM; 0.21% of 97,000 active; AID 736; in the data active = inhibition above about 45%;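 also: CRE beta-lactamase reporter cells expressing human S1P2 stimulated with S1P; 0% = agonist at EC80 alone and 100% = agonist plus reference antagonist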
GALR2 blk conf = GALR2 (human) antagonism confirmed. 60% of 480 active. shares compounds with GALR2 blocker. GALR2-expressing cells, antagonist mode, inhibition. inhibition, % at 4 µM. AID 866;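 also: cells stimulated with galanin at about its EC80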
BLA inhib ctr = counter-screen for GALR2 antagonists: beta-lactamase reporter inhibitors | AID 867 | shares compounds with GALR2 blocker | CHO NFAT-BLA reporter, beta-lactamase FRET, thapsigargin-stimulated | inhibition, % at 4.2 µM | 36% of 480 active;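 active = inhibition above the mean inhibition across tested compounds plus 3 SD, cut at about 27% in these data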;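 also: 0% = 500 nM thapsigargin stimulated wells and 100% = unstimulated BSA only wells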
An asterisk follows results filed as active; / = no result given. Rule as the data show it, unless noted: active = inhibition above about 27%; inactive = the rest.

SMILES	S1P2 ag	Mac1 fbg inh	GALR2 ag	GALR2 blocker	Mac1 fbg enh	S1P2 antag	GALR2 blk conf	BLA inhib ctr
O=C(NC(Nc1nc2ccc([N+](=O)[O-])cc2s1)(C(F)(F)F)C(F)(F)F)c1ccccc1Cl	/	/	-2.5	96.5*	/	/	94.2*	91.0*
COc1ccc(-c2ccc3c(N)c(C(=O)c4cccc(OC)c4)sc3n2)cc1	-7.6	-42.6	-2.7	29.4*	40.8	17.7	20.3	23.3
COc1ccc(/C=N/NC(=O)C[n+]2ccccc2)c(OC)c1OC	/	/	-1.4	7.3	/	/	/	/
O=C(Nc1ccccc1)Nc1cc(OCC(F)(F)F)cc(OCC(F)(F)F)c1	/	/	-1.7	27.3*	/	/	19.3	11.8
CC(NC(=O)Cn1ncc(Cl)c(Cl)c1=O)C12CC3CC(CC(C3)C1)C2 (stereo unspecified)	/	/	-0.7	57.0*	/	/	72.2*	73.9*
Cc1nc2c(C(=O)NCCC(C)C)c[nH]n2c(=O)c1Cl	/	/	-2.2	-3.4	/	/	/	/
Cc1nc([N+](=O)[O-])c(Sc2nc3ccccc3n2C)n1Cc1ccccc1	/	/	-0.4	31.4*	/	/	23.1	6.2
O=[N+]([O-])c1cccc(CSc2nnc(Cc3ccccc3)n2-c2ccc(F)cc2)c1	/	-12.0	-1.1	4.7	-1.5	/	/	/
CCc1nnc(NC(=O)C(C)C)s1	-3.4	-3.5	0.1	-12.3	-2.8	-32.5	/	/
C/C(=N/NS(=O)(=O)c1ccc(Cl)cc1)c1cccc(NC(=O)c2ccc(Cl)cc2Cl)c1	-8.0	/	-1.9	2.2	/	5.1	/	/
O=C(Cn1ncc(Cl)c(Cl)c1=O)N1CCN(S(=O)(=O)c2ccc3ccccc3c2)CC1	/	-24.4	-1.2	29.1*	26.7	/	55.8*	2.4
CS(=O)(=O)c1nc(-c2ccco2)cc(C(F)(F)F)n1	-8.4	-4.3	2.9	27.0*	-1.5	23.8	52.9*	43.5*
NC(=O)CSc1nc2scc(-c3ccco3)c2c(=O)n1-c1ccccc1	-3.6	2.5	-3.5	-2.3	0.5	-16.3	/	/
COc1ccc(/C=N/NC(=O)C(N)=O)c(OC)c1OC	/	/	-1.6	27.1*	/	/	8.7	12.6
COc1ccc(-c2nnc3n2N=C(c2ccccc2)CS3)cc1OC	/	-2.8	/	/	0.3	/	/	/
Cc1nc2ccc(NC(=O)c3cc(S(=O)(=O)N(C)c4ccccc4)ccc3Cl)cc2s1	/	/	4.4	36.8*	/	/	31.2*	5.1
COc1cccc(Cn2c(NCc3ccco3)nc3c2c(=O)n(C)c(=O)n3C)c1	/	/	-0.9	27.5*	/	/	19.2	3.3
COc1cc(C(=O)NCc2ccccc2)cc(Br)c1OC	/	/	0.2	5.5	/	/	/	/
Cc1ccc2[nH]c3c(N4CCCCCC4)ncnc3c2c1	-9.5	83.7	1.1	37.8*	-6.2	91.7*	41.5*	13.6
Cc1cnc(NC(=O)Cc2c[nH]c3ccccc23)s1	-7.2	5.6	-2.6	33.3*	-1.2	10.2	25.0	4.8
Cc1ccccc1NC(=O)/C=C/c1ccc([N+](=O)[O-])s1	/	-3.4	0.7	34.0*	0.3	/	59.8*	62.4*
COc1cc2c(cc1OC)-c1cc(NC3CC3)nc(=O)n1CC2	14.9	0.1	-0.7	-8.3	-2.0	-19.5	/	/
Cc1ccc(C(=O)c2cc([N+](=O)[O-])ccc2N2CCOCC2)cc1	/	/	1.1	6.4	/	/	/	/
Cc1ccc2c(Cl)c(C(=O)Nc3cc(C)on3)sc2c1	-3.1	15.7	-1.5	28.6*	-5.3	4.7	9.5	11.5
Fc1cccc(Cl)c1CNCc1ccccc1Cl	-5.9	-2.5	-2.2	11.1	-4.7	-1.0	/	/
SMILES	S1P2 ag	Mac1 fbg inh	GALR2 ag	GALR2 blocker	Mac1 fbg enh	S1P2 antag	GALR2 blk conf	BLA inhib ctr
O=[N+]([O-])c1cc2c(c(CSc3nnnn3-c3ccc(O)cc3)c1)OCOC2	/	/	0.3	4.5	/	/	/	/
CCCn1c(CC)nc([N+](=O)[O-])c1S(=O)(=O)c1ccccc1	-7.4	/	-2.2	23.7	/	36.3	/	/
O=C(/C=C/c1cn(CC(O)CN2CCCCC2)c2ccccc12)c1cccs1 (stereo unspecified)	/	/	0.1	8.7	/	/	/	/
COc1ccc(/C=C2\SC(=NCc3ccccc3)NC2=O)cc1	/	-9.9	-1.2	8.4	6.7	/	/	/
CC(C)NC(=O)CSc1nncn1-c1ccccc1	/	0.5	-1.4	27.2*	1.9	/	11.9	10.4
COc1ccc(OC)c(NC(=O)CSc2ncnc3c2cnn3-c2ccccc2Cl)c1	-2.6	/	-0.6	31.4*	/	80.7*	48.5*	18.1
CCN(CC)c1ccc(C(=O)N/N=C(\C)c2ccc(O)cc2)cc1	/	/	-3.2	30.3*	/	/	23.5	7.0
COc1cccc(N2CCN(c3ncnc4c3[nH]c3ccc(F)cc34)CC2C)c1 (stereo unspecified)	-4.0	/	-2.4	50.6*	/	105.4*	71.9*	57.9*
Cc1ccc(NC(=O)/C=C/c2ccco2)nc1	/	-11.4	0.4	34.0*	-0.6	/	23.4	48.0*
O=C(Nc1ccccc1)c1nnsc1S(=O)c1ccc(Cl)cc1 (stereo unspecified)	-5.6	0.0	-3.8	39.5*	-6.8	64.3*	35.1*	56.5*
O=C1C=C(Nc2ccccc2O)c2ccccc2C1=O	-7.5	/	-1.9	27.6*	/	5.1	14.5	29.0*
O=C1/C(=C/c2ccc(N3CCOCC3)o2)SC(=Nc2ccccc2)N1CCc1c[nH]c2ccccc12	-7.8	14.8	1.8	27.5*	17.8	67.5*	27.0*	43.2*
O=C(N/N=C/C(Br)=C/c1ccccc1)c1n[nH]c2c1CCC2	0.1	15.1	0.0	37.4*	0.3	14.6	33.3*	60.2*
CCCSc1ccc(-c2nn(-c3ccccc3)cc2/C=C(/C#N)C(=O)N2CCOCC2)cc1	/	/	-0.6	8.3	/	/	/	/
Cc1ccc(S(=O)(=O)N[C@H](C(=O)Oc2ccc3c(C(F)(F)F)cc(=O)oc3c2)c2ccccc2)cc1	-7.9	13.9	-1.1	43.9*	-4.8	57.8*	21.9	36.1*
CCOC(=O)c1cnc(SC)nc1Oc1cccc(NC(=O)c2cccc(Cl)c2Cl)c1	-6.2	-8.4	-2.0	0.1	-2.0	-1.8	/	/
C(=N\Nc1nc2ccccc2[nH]1)/c1cccs1	-4.4	-5.7	-2.6	28.8*	0.0	15.0	26.6	12.6
O=C(CCc1nc2ccccc2c(=O)[nH]1)OCc1ccc(Cl)cc1Cl	/	/	-0.7	-13.3	/	/	/	/
Cc1ccc(-c2cc(C(=O)NCc3cccnc3)no2)cc1	-8.8	-54.4	-0.6	-10.8	0.3	2.2	/	/
COc1ccc(NC(=O)C(CC(C)C)NC(=O)c2ccccc2C)cn1 (stereo unspecified)	-2.6	18.7	-1.9	-9.8	2.1	0.8	/	/
O=C(C#Cc1ccccc1)c1cccc([N+](=O)[O-])c1	-12.1	13.5	1.2	33.6*	-0.9	66.6*	72.4*	75.3*
O=C(CCCNC(=O)/C(=C/c1ccccc1F)NC(=O)c1ccccc1)OCc1ccccc1	/	11.7	-1.4	-3.1	4.5	/	/	/
O=C(NCCNC(=O)c1cc(OCC(F)(F)F)ccc1OCC(F)(F)F)Nc1cccc(C(F)(F)F)c1	-6.8	21.3	-1.8	-19.2	-1.3	20.1	/	/
Cc1cc(O)cc(O)c1C=NCc1ccco1	/	/	-0.6	-2.5	/	/	/	/
CC1CCC2(CC1)C(Nc1cccc(Cl)c1)=NC(=S)N2CC#N (stereo unspecified)	1.4	/	-1.5	-16.1	/	-48.8	/	/
Cn1c(NC(=O)c2ccc(F)c(F)c2)cc(=O)n(C)c1=O	/	3.1	-1.4	27.6*	-5.0	/	16.1	11.3
Cn1cnc([N+](=O)[O-])c1S(=O)(=O)c1cccc(Cl)c1	/	/	-4.0	47.4*	/	/	43.0*	21.4

High-throughput results (PubChem BioAssay)
